In ChEMBL document CHEMBL4513216, “Probing the Open Global Health Chemical Diversity Library for Multistage-Active Starting Points for Next-Generation Antimalarials” (ACS Infect Dis, 2020):
In all, about 69,000 compounds went through this assay and about 8,600 (12%) showed an effect of 50% or more. The list comes from a sample in which strong results are over-represented; it also holds similar structures and randomly drawn compounds.

test system: Plasmodium berghei; assay: Screen against P. berghei liver stage (PbLuc), transformed with Luciferase, at 10uM; type: functional, HepG2; details: tested at 10 uM

SMILES | INHIBITION [%]
CN1CCN(S(=O)(=O)NCC2COc3ccccc3C2)CC1 (stereo not drawn) | -22.1
COc1ncc(NC(=O)c2ccco2)c(OC)n1 | 36.6
CN(C)c1nccc(C2CN(S(C)(=O)=O)C2)n1 | 20.2
CC1=Nc2c(c(=O)[nH]n2C(C)C)C(c2ccc3nccnc3c2)S1 (stereo not drawn) | 58.5
CCOC1COC2(CCN(c3cccc(C)n3)CC2)C1 (stereo not drawn) | 16.6
COc1cccc(NC(=O)N2CC[C@@H]3CN(C)S(=O)(=O)[C@@H]3CC2)c1 | 55.4
Cc1cccc(C2CC(=O)Nc3c2c(=O)[nH]n3C(C)C)c1 (stereo not drawn) | 71.3
CC(C)OCCCNC(=O)CS(=O)(=O)Cc1cccc(Cl)c1 | -63.3
CCOc1ccnc(NCc2nc(C)cc(=O)[nH]2)n1 | 27.8
Clc1ccc2cccnc2c1CN1CCCCC1Cn1cncn1 (stereo not drawn) | 45.65
O=C(NCCc1cccs1)[C@H]1CO[C@H]2CCN(CC3CC3)C[C@H]2C1 | 17.7
O=C1CC2(CCCCN2C(=O)Cc2ccccc2)CN1c1cccnc1 (stereo not drawn) | 70.1
Cc1noc([C@@H]2C[C@H]3OCC[C@H]3N(Cc3ccoc3)C2)n1 | 15.9
COC1(CNC(=O)NCc2ccccc2)CCSC1 (stereo not drawn) | 18.7
Cc1ncsc1CN1CCOC(C)(C(=O)N2CCOCC2)C1 (stereo not drawn) | -3.94
CCn1nnc2c1C(COCCN(C)C)CN(Cc1ccco1)C2 (stereo not drawn) | 62.3
Nc1cc(N2CCOCC(Cc3ccc4[nH]ccc4c3)C2)ncn1 (stereo not drawn) | 66.5
O=C(CCc1ccsc1)N1CCC(Nc2cccnn2)CC1 | 25.1
CC(C)c1cc(CN2CCC(N)CC2)on1 | 41.2
CC(C)c1ncc2c(n1)CN(Cc1nc(-c3cccnc3)no1)CC2 | 33.7
Cc1cc(N2CCN(C(=O)c3cnn(C(C)C)c3)CC2)nc(N)n1 | -2.73
CN(C)C(=O)c1nnn(-c2ccc(Br)cc2)n1 | 28.4

SMILES | INHIBITION [%]
CN(c1ccc(CNc2ccc(Cl)cn2)cc1)S(C)(=O)=O | -95.7
O=C(c1cocn1)N1CCC[C@]2(C[C@@H](OCC3CC3)CO2)C1 | -2.72
O=C(NCC(O)c1ccccc1)Nc1cccs1 (stereo not drawn) | -39.3
CC(C)(C)c1n[nH]c(C2CN(C(=O)CCCn3cccn3)CCO2)n1 (stereo not drawn) | 17
O=C(NCc1nnc2n1CCC2)c1cccc(Br)c1 | -57.5
Cc1ccc(C(=O)N2CCCCC2c2[nH]ncc2S(C)(=O)=O)s1 (stereo not drawn) | 36.7
CO[C@@H]1CN(S(=O)(=O)c2cn(C)cn2)[C@@H]2CCCO[C@@H]21 | -66.7
CC(C)c1cc(O)nc(C2CCCN2C(=O)C(C)(C)C)n1 (stereo not drawn) | 23.2
CCSCCC(=O)Nc1ncn(Cc2cccnc2)n1 | -11.1
Cc1cc2[nH]cc(C(=O)N3CCCCC3c3ccc(F)cc3)c(=O)n2n1 (stereo not drawn) | 17.8
CCN(CC(=O)NC(C)(C)C)Cc1cccc2c1OCCO2 | 23.3
CCC(C)(CC(=O)O)NC(=O)Cc1ccccc1F (stereo not drawn) | 64.2
CO[C@H]1CCN(Cc2c(C)noc2C)[C@@H]2CN(Cc3cccnc3)C[C@H]12 | 28.5
COCCOCC(=O)N1CCC(c2ccccc2F)C1 (stereo not drawn) | -112
CCOc1cccc(C(=O)NCCC(=O)NCc2ccncc2)c1 | -5.78
CC1(C)CC(n2cc3nc(N4CCOCC4)[nH]cc-3c2=O)CC(C)(C)N1 | 60.1
CCN1CC(Oc2ccc(Cl)cc2)=NC(SCC(=O)c2ccccc2)=N1 | 55.5
O=C(NCC1CCC2(CCNCC2)CO1)c1ccno1 (stereo not drawn) | 5.36
CCCC(C)N(C)Cc1nnc(-c2ccco2)o1 (stereo not drawn) | 26.9
CC(=O)c1cc(C(=O)N2Cc3ccccc3OC3(CCOCC3)C2)cs1 | -26.2
Cn1c(C(=O)N2CCOCC2)nc2c1CCN(c1ncccn1)C2 | 14.2
CCc1cnc(CN2CCC(O)(c3cc(OC)cc(OC)c3)CC2)o1 | 11.3

SMILES | INHIBITION [%]
Cc1cc(CNC(=O)Nc2cccc(COCCOC(C)C)c2)no1 | 29.5
COC[C@H]1CN(CC2CC2)C(=O)[C@@H]2CCN(Cc3ccoc3)CC[C@H]12 | 11.3
Cc1nn(C)c2ncc(C(=O)N3CCNC(=O)C3)cc12 | 1.86
CN(C)C(=O)c1c[nH]nc1C1CCN(S(=O)(=O)c2ccc(Cl)cc2)CC1 | 24.8
Cc1cc(C(=O)N2CCn3nc(C(=O)NC4CC4)cc3C2)nc(C)n1 | 34.2
CCOCCNC(=O)CCC1CCCO1 (stereo not drawn) | 42.1
O=C(Nc1ccc(F)cc1)N1C[C@@H]2C[C@H](C(=O)N3CCCC3)[C@H](C1)O2 | 7.67
O=c1[nH]c(NC2CCCC2)nc2nccc(-c3ccsc3)c12 | 61.1
Cc1ccccc1NC(=O)N1CCN(Cc2noc(C3CC3)n2)CC1 | 58.5
CC(C)c1nnc(N2C[C@H]3CC[C@@H](C2)N(CC2CCC2)C3)s1 | 44.6
Cc1ccc(CNC(=O)NC(C)CCS(C)(=O)=O)cc1F (stereo not drawn) | -1.15
COCCN1CCO[C@@H]2CN(Cc3ccc(C)o3)C[C@@H]2C1 | -0.554
CN(CC(=O)NS(=O)(=O)c1cccs1)Cc1ccccc1 | 32
O=C([C@H]1CN(Cc2cccnc2)C[C@H]2OCC[C@@H]12)N1CCCO1 | 26.5
CCc1nnsc1C(=O)N1CCOC(c2nc(C)n[nH]2)C1 (stereo not drawn) | 51.3
Cc1nc(CN2CCCC(CCc3c(F)cccc3F)C2)c[nH]1 (stereo not drawn) | 25.1
CCC(C)NC(=O)c1ccn(COc2ccccc2Cl)n1 (stereo not drawn) | 34.2
CNC(=O)COc1cccc(CNC(=O)c2c(C)noc2C(C)C)c1 | 37.4
Cc1c(C(=O)NS(=O)(=O)c2ccc(F)cc2)cnn1CC(C)C | 56
CCc1nc(C(=O)N2CC(C(C)C)Nc3ccccc32)c[nH]1 (stereo not drawn) | 3.13
Cc1ccc(C2CCCN2S(=O)(=O)N(C)CCc2ccccn2)o1 (stereo not drawn) | -17.35
CCn1c(CC2CCN(C(=O)c3cc(CC(C)C)on3)CC2)n[nH]c1=O | 51.7

SMILES | INHIBITION [%]
O=C(Cn1ccc2cc(Br)ccc21)NCc1ccc(C(=O)O)cc1 | 13.5
CC(C)[C@@H]1CN(CCCOc2ccc(F)cc2)C[C@H]1NS(C)(=O)=O | 54.5
CCc1nc(CN(C)C2CCN(CC(=O)N(C)C)C2)no1 (stereo not drawn) | 24
O=C1CN(Cc2ccc3ccccc3n2)CCN1C1CCCC1 | 36
COC(=O)CNC(=O)c1nc(Cl)sc1C(C)C | -17.6
CC(C)n1nnnc1-c1ccc(NC(=O)CCC(F)(F)F)cc1F | 40.3
CC(C)Nc1ncnc2c1CCN(C(=O)CC1CCCC1)CC2 | 18.3
CCn1nc(Br)nc1Sc1ccccc1NC(C)=O | 12.4
COCCCN(Cc1cnc(N2CCCC2)nc1)C1CCN(C)CC1 | 10.3
CCCn1cc(C(=O)N2CCCC(Cc3nccs3)C2)cn1 (stereo not drawn) | 17.4
CCOc1ccc(C(=O)CCC(=O)N(C)Cc2cnccn2)cc1C | 40.6
CCN(CC)c1ncc(CNC2CCc3ncnn3C2)s1 (stereo not drawn) | -17.9
COCCn1nc(C(=O)N(C)Cc2cnn(C)c2)ccc1=O | 36.3
O=C(C1CC1)N1CC2(CCNCC2)c2cc(F)ccc21 | -12.2
COc1ccccc1CN1C[C@@H](F)[C@@H](OCc2nc3cnccc3[nH]2)C1 | -25.2
CN(C)CC1CN(Cc2ccc3c(c2)OCO3)Cc2nccn2C1 (stereo not drawn) | 43.8
CC(C(=O)O)n1nc(C(F)(F)F)c(Br)c1C1CC1 (stereo not drawn) | 38.3
CC(C)C(Sc1nccn1C1CC1)C(=O)NCc1cccnc1 (stereo not drawn) | 0.411
CC(C)[C@@H](CO)Nc1cc(-c2cn[nH]c2)ncn1 | 56
O=C1N(CCO)CCCC12CCN(Cc1noc(C3CCCC3)n1)C2 (stereo not drawn) | 22.7
CNc1nc(C2CCCN2C(C)=O)nc2c1CN(CCO)CC2 (stereo not drawn) | 11.5
CCc1nc(-c2cncnc2C2CCCNC2)no1 (stereo not drawn) | 20.25

SMILES | INHIBITION [%]
CO[C@H]1CNC[C@@H]1NC(=O)c1cc(C)nc2ccc(C)cc12 | -100
CC(NC(=O)NCc1ccccc1)(C(=O)O)c1ccco1 (stereo not drawn) | 58
CC(=O)N1N=C(c2ccccc2)OC1C(=O)N(C)CCc1ccccc1 (stereo not drawn) | 38.2
COc1ccc(C[C@H]2CN(Cc3ccoc3)CC[C@H]2OC)cc1 | 63.3
CCOc1ccc(NC(=O)NCC(C)(O)c2cccs2)cc1 (stereo not drawn) | 40.6
Cc1nc(NC2(CN3CCCCC3)CCCCC2)c2cnn(C)c2n1 | 40.5
Cc1csc(CN2CC[C@@](O)(C3CCOCC3)[C@H](C)C2)n1 | 9.55
O=C(O)c1c(-c2cccnc2)ncc2c1CCN(CC1CCOC1)C2 (stereo not drawn) | -21.1
CCOC(=O)N1CCN(C(=O)c2sc(-c3ccncc3)nc2C)CC1 | 24
O=C(Nc1ccc(CC(=O)N2CCCC2)cc1)NC1CC1 | 36.2
Cc1ccc(N2CCN(c3ccccc3C)CC2C)nn1 (stereo not drawn) | 59.9
CC(NC(=O)N1CCC(c2ccccc2)CC1)c1nncn1C (stereo not drawn) | 13.3
COCCCOc1ccc(C(=O)N(C)Cc2cccc(O)c2)cn1 | 38
Cc1cnn(CC(C)NCc2csc(-c3ncccn3)n2)c1 (stereo not drawn) | -3.2
COc1ccc(-n2cccn2)c(CN2CCC3(CCCN(C)C3=O)C2)c1 (stereo not drawn) | 43.9
CN(C)C(=O)CN1CCCC2(CCN(c3ccsc3)C2=O)C1 (stereo not drawn) | 40.4
Cc1ccccc1CN(C)C(C(N)=O)c1ccccc1 (stereo not drawn) | 43.1
Cc1nn(C)c(N(C)C)c1CNCc1cccnc1OC(C)C | 19.6
c1cncc(-c2noc(CCNc3ncnc4c3CCNCC4)n2)c1 | 19.4
O=C(Nc1nncs1)N1CCC(CCO)CC1 | 66.6
